Experimental findings from the supplement of paper PMC6124720 are described below.

Where a name gives a salt, the structure may show the parent alone. A number with no mark means an inactive call.
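Further: biolog Phenotype Microarray plates PM21–25, OD595 followed daily over 11 days, growth curves converted to index, mean of two independent experiments.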

The test system of this experiment is Pseudogymnoascus destructans 20631-21. Put plainly: growth activity index (DuctApe, 0 = no growth, 9 = maximal growth) (index 0-9); higher = more fungal growth (less inhibition), active = 0 or less; extreme values may be limits of the assay. To be noted: concentration level (1-4, increasing; Biolog proprietary): 3; temperature: 13 °C; YPD.
As for `NO` [Hydroxylamine] (Biolog plate: PM23), the growth activity index is 2.67. In the case of `CO/N=C(\C(=O)N[C@@H]1C(=O)N2C(C(=O)O)=C(CSc3nc(=O)c(O)nn3C)CS[C@H]12)c1csc(N)n1` [Ceftriaxone] (Biolog plate: PM22), the growth activity index was 0 (active). Turning to `NC[C@H]1O[C@H](O[C@H]2[C@H](O)[C@@H](O[C@H]3O[C@H](CO)[C@@H](O)[C@H](N)[C@H]3O)[C@H](N)C[C@@H]2N)[C@H](O)[C@@H](O)[C@@H]1O` [Kanamycin] (Biolog plate: PM25), the growth activity index is 5. `OCC1OC(O)CC(O)C1O` [2-Deoxy-D-glucose] (Biolog plate: PM23): the growth activity index is 5. For `CCCCCCCC(=O)[O-].[Na+]` [Sodium Caprylate] (Biolog plate: PM23) the value was 4; for `[Cl][Co][Cl]` [Cobalt (II) chloride] (Biolog plate: PM23), 4.33; for `O=S(=O)([O-])[O-].[Cu+2]` [Copper (II) sulfate] (Biolog plate: PM21), 6. On to `C=C(CC[C@]12O[C@H](C(=O)O)[C@@](O)(C(=O)O)[C@](C(=O)O)(O1)[C@H](OC(=O)/C=C/[C@@H](C)C[C@@H](C)CC)[C@H]2O)[C@@H](OC(C)=O)[C@H](C)Cc1ccccc1` [Zaragozic acid A] (Biolog plate: PM24), for which the growth activity index was 0.667. Consider `c1ccc(-c2nn(-c3ccccc3)[n+](-c3cccc4ccccc34)n2)cc1` [Tetrazolium violet] (Biolog plate: PM25), for which the growth activity index was 0 (active). `[Cl-].[Li+]` [Lithium chloride] (Biolog plate: PM22): the growth activity index was 0 (active). As for `Nc1c2ccccc2nc2ccccc12` [9-Aminoacridine] (Biolog plate: PM24), the growth activity index is 7. With `O=S(O)(O)=S` [Sodium Thiosulfate] (Biolog plate: PM23), the growth activity index is 1.67. Consider `[Cl][Cu][Cl]` [Cupric chloride] (Biolog plate: PM23), for which the growth activity index was 6.

Take `CSc1ccc2c(c1)N(CCC1CCCCN1C)c1ccccc1S2` (stereo not given) [Thioridazine] (Biolog plate: PM24): the growth activity index is 0 (active). Take `O.O.O.O.O.O.[Cl-].[Cl-].[Mg+2]` [Magnesium chloride] (Biolog plate: PM21): the growth activity index was 4. Turning to `NC(N)=S` [Thiourea] (Biolog plate: PM21), the growth activity index is 0 (active). Take `CN1CCN(CCCN2c3ccccc3Sc3ccc(C(F)(F)F)cc32)CC1` [Trifluoperazine] (Biolog plate: PM21): the growth activity index was 3.5. Consider `Nc1[nH]c(=O)ncc1F` [5-Fluorocytosine] (Biolog plate: PM25), for which the growth activity index was 4.33. Turning to `NCC(=O)NO` [Glycine hydroxamate] (Biolog plate: PM22), the growth activity index was 2. With `O=NO` [Sodium Nitrite] (Biolog plate: PM23), the growth activity index was 1. `O=C(O)/C=C/c1ccccc1` [Cinnamic acid] (Biolog plate: PM25): the growth activity index is 5. On to `O=C(O)CC(O)C(=O)O` (stereo not given) [Malic acid] (Biolog plate: PM25), for which the growth activity index is 2.67. For `CN(C)[C@@H]1C(O)=C(C(N)=O)C(=O)[C@@]2(O)C(O)=C3C(=O)c4c(O)ccc(Cl)c4[C@@](C)(O)[C@H]3C[C@@H]12` [Chlortetracycline] (Biolog plate: PM24), the growth activity index was 6. On to `CC(=O)OCC1=C(C(=O)O)N2C(=O)[C@@H](NC(=O)Cc3cccs3)[C@H]2SC1` [Cephalotin] (Biolog plate: PM22), for which the growth activity index is 5.

In the case of `NC(CO)C(=O)NO` (racemic) [DL-Serine hydroxamate] (Biolog plate: PM22), the growth activity index is 0 (active). Regarding `NC[C@H]1O[C@H](O[C@H]2[C@H](O)[C@@H](O[C@H]3O[C@H](CO)[C@@H](O)[C@H](N)[C@H]3O)[C@H](N)C[C@@H]2N)[C@H](N)C[C@@H]1O` [Tobramycin] (Biolog plate: PM25), the growth activity index was 5. Take `NCC(=O)O` [Glycine hydrochloride] (Biolog plate: PM23): the growth activity index was 2. The figure for `C[C@H]1c2cccc(O)c2C(=O)C2=C(O)[C@]3(O)C(=O)C(C(N)=O)=C(O)[C@@H](N(C)C)[C@@H]3[C@@H](O)[C@@H]21` [Doxycycline] (Biolog plate: PM23) is 5.33; for `O=c1[nH]cc(F)c(=O)[nH]1` [5-Fluorouracil] (Biolog plate: PM25) it is 5.33; for `On1ccccc1=S` [1-Hydroxypyridine-2-thione (pyrithione)] (Biolog plate: PM21) it is 4.25.
